From PubChem BioAssay
An excerpt weighted towards active compounds, which were near 4% of everything screened.
D1 ag: agonists of human D1 dopamine receptor; P21728; HEK293 T-REx D1 cells, calcium flux, agonist mode; activation, % at 2 µM; actives 1% (n = 360,000); further: 0% is about no effect
Target sequence (P21728 whole entry, looked up): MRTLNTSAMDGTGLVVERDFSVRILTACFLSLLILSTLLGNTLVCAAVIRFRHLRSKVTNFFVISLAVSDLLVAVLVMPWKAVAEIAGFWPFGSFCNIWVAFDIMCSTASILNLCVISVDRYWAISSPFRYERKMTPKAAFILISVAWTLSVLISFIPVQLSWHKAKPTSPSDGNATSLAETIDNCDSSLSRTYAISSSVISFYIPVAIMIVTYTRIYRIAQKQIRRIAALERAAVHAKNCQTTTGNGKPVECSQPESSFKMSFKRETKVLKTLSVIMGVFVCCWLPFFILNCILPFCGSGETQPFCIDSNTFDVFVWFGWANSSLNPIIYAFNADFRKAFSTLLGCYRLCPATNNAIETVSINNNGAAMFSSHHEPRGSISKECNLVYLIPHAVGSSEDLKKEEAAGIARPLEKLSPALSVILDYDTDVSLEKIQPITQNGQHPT
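Inducible HEK293 T-REx D1 cells, force-coupled to calcium signalling, were plated at 4000 cells/well with tetracycline and held overnight at 30 C. After no-wash calcium dye loading, compound-evoked calcium rise over 180 s flagged agonists.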
D1 PAM: human D1 dopamine receptor positive modulation | HEK293 TREx D1 cells, calcium flux, dopamine EC20 potentiation | potentiation, % at 10 µM | P21728 | actives 0.036% (n = 360,000); in the data active means potentiation above about 30%; further: 0% is about no effect
GRP78 ERSR act: ER stress response induction in glioma; Potency, µM, for the others: top-dose activation, hits mostly activators; U87-MG GRP78 promoter luciferase reporter, 16 h; actives 0.02% (n = 420,000); AID 602332; active means well fitted activation curve with a large enough effect; further: potency means the concentration at half of the fitted maximal effect; series mostly up to about 76 µM; % of control where 0% means no effect; nearly all actives have a fitted effect of over 35% in size
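Stably transfected U87-MG human glioma cells carrying a GRP78-based luminescent sensor were seeded at 1000 cells/well, pin-dosed with compounds and incubated 16 h. Luciferase reagent was then added, and end-point luminescence was read after 10 min at room temperature.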
D1 antagonist: blocks dopamine activation of the human D1 receptor; activity change, negative = inhibition, % at 10 µM; actives 3.2% (n = 360,000); P21728; HEK293 TREx D1 cells, calcium flux, dopamine EC80; hits give low values; in the data active means activity change below about -30%; further: on the % scale 0 is the no-effect control and ±100 the full control effect
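Compound effects on dopamine-evoked calcium signalling were measured in tetracycline-induced HEK293 Trex D1 cells. Dopamine at EC80 followed a 180 s compound pre-read, and fluorescence was tracked kinetically for 180 s more.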
TRHR agonist: TRH receptor (human) agonism; P34981; TRHR cells, calcium flux fluo-8, FDSS agonist mode; activation, % at 2 µM; actives 0.18% (n = 360,000); AID 493084; further: 0% is about no effect
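In this calcium-flux screen, cells bearing human TRHR are dye-loaded with fluo-8, baselined for 10 cycles, then exposed to library compounds; positive kinetic calcium responses during the agonist phase mark hits, with TRH as control.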
TRHR PAM: allosteric enhancers of human TRH receptor; enhancement, % at 2 µM; AID 493056; TRHR cells, fluo-8 calcium fluorescence, EC20 TRH enhancement; P34981; actives 0.66% (n = 360,000); in the data active means enhancement above about 30%; further: 0% is about no effect
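TRHR-expressing cells loaded with fluo-8 calcium dye were read kinetically (ex 480/em 530) during compound addition, then stimulated with an EC20 of TRH (10 nM final). Enhancement of the Gq-mediated intracellular calcium response was scored.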
The depositor's hits bear a star; nt = not tested or not shown; ! = not active in a repeat. Unless noted, no stated cut-off is given here; in the data, active means activation above about 30%; inactive means the rest.

SMILES	D1 ag	D1 PAM	GRP78 ERSR act	D1 antagonist	TRHR agonist	TRHR PAM
O=C(Nc1ccc(N2CCOCC2)cc1)C1(c2ccc(Cl)cc2)CCC1	43*	-4	-1%	-3	3	-8
N#Cc1c(C(F)(F)F)cc(C2CC2)[nH]c1=O	0	-2	-3%	-14	0	6
COc1ccc(-c2nn(-c3ccccc3)cc2C(=O)Nc2nccs2)cc1	1	-5	-4%	-13	1	14
CCOc1ccccc1-c1nc(CN(Cc2cnn(C)c2)C(C)C)c(C)o1	2	-4	-1%	-3	0	4
C=CC1CN(C(=O)OCC(Cl)(Cl)Cl)C2CC3c4ccc(OC)cc4NC3C3CC1C2CO3 (configuration not stated)	nt	nt	-3%	nt	nt	nt
CCSc1nsc(NC(=O)Nc2ccc(F)cc2F)n1	24	-12	4%	-16	6	-8
Nc1nc(N2CCN(C/C=C/c3ccccc3)CC2)nc2ccccc12	40*	-19	-6%	-50*	1	1
CC(C)c1ccc(Nc2c([N+](=O)[O-])c(=O)n(C)c3ccccc23)cc1	2	-5	-3%	-50*	0	-2
COc1ccccc1NC(=O)N(C)C[C@H]1OCc2cnnn2CCCC(=O)N([C@H](C)CO)C[C@H]1C	nt	nt	-5%	nt	nt	nt
CCc1nc(SCc2ccc(F)cc2)[nH]c(=O)c1C#N	0	-2	0%	1	0	-3
O=C(Nc1ccc(F)c(Cl)c1)c1cc(S(=O)(=O)N2CCc3ccccc3C2)ccc1F	3	3	-1%	-8	1	0
CC(C)n1c(N2CCN(C(=O)Nc3ccc(Cl)cc3)CC2)nc2ccccc21	1	-5	1%	-3	-1	4
C=CCc1ccccc1OCC(O)CN1CCN(CCN2C(=O)c3cccc4cccc(c34)C2=O)CC1 (configuration not stated)	6	-8	-6%	-69*	-1	11
CCc1ccc(C(=O)COC(=O)c2cnc(C)cn2)cc1	6	-9	-3%	-33*	-1	-1
CC1CC(N(C(=O)c2ccc(Cl)cc2)c2ccccc2)c2ccccc2N1C(=O)c1ccco1 (configuration not stated)	2	-6	-6%	-46*	0	-12
COc1cccc([C@H]2Oc3ccc(OC)cc3/C(=N\OC[C@@H](O)[C@@H]3O[C@@H]4OC(C)(C)O[C@@H]4[C@H]3O)[C@@H]2O)c1	nt	nt	6%	nt	nt	nt
Cc1ccc(-c2noc(CSc3nnc(Cc4cccs4)n3-c3ccccc3)n2)cc1	1	15	-2%	14	1	3
O=C1CCc2cc(NS(=O)(=O)c3ccc(F)cc3)cc3c2N1CCC3	3	-4	-2%	-38*	0	3
O=C(CCC(=O)N1CCOc2ccccc21)NCCCN1CCCCC1	1	-8	-6%	5	0	0
CCOC(=O)C1CCC(CN(Cc2ccccc2)S(=O)(=O)c2ccc(Br)cc2)CC1 (configuration not stated)	14	-2	-2%	-25	3	-4
C/C(=N\Nc1ccc([N+](=O)[O-])cc1)c1ccc(O)cc1	37*	-14	4%	-27	7	-5
Cn1nc(C(=O)NCc2ccccc2)c2c1-c1ccccc1SC2	4	0	2%	-9	1	7
Cc1c(O)c2ccccc2oc1=O	1	2	-1%	1	0	39*
O=C(Nc1ccc(F)cc1)Nc1csc2c1CCCC2	19	-6	-1%	-32*	1	-2
CSc1ccccc1NC(=O)C1=CC(c2ccc(C)cc2)=NS(=O)(=O)N1C	2	1	2%	-8	0	3
SMILES	D1 ag	D1 PAM	GRP78 ERSR act	D1 antagonist	TRHR agonist	TRHR PAM
O=c1oc2ccccc2c(Nc2ccc(Cl)cc2)c1[N+](=O)[O-]	33*	-11	-5%	-4	0	10
COc1ccc(S(=O)(=O)NCc2ccc3c(c2)OCO3)cc1C(=O)O	-2	-1	-3%	25	0	5
Fc1ccc(NC(=S)N2CCN(c3cccc(C(F)(F)F)c3)CC2)cc1	10	-10	-5%	-38*	0	1
CCc1nccn1Cc1cc(C=O)ccc1OC	8	7	-1%	3	0	6
CC(=O)c1cc(NC(=O)c2ccc(Cl)cc2)c(=O)oc1/C=C/N(C)C	108*	2	-4%	-18	39*	-3
O=C(c1ccncc1)N1CCC2(CC1)CCN(c1cccc(-c3ccccc3)c1)CC2	nt	nt	-2%	nt	nt	nt
Cc1cc(C)n2nc(-c3ccc(F)cc3)cc2n1	nt	nt	-3%	nt	nt	nt
Cc1ccc(CN2C(=O)CSC2c2ccc(F)cc2)cc1 (configuration not stated)	6	4	-1%	-39*	-2	-2
CC(C)Cc1nnc(NC(=O)Cc2cccs2)s1	1	-3	-2%	-50*	1	1
COc1ccc(CNC(=O)Cc2csc(NC(=O)Nc3ccccc3OC)n2)cc1	0	-1	-1%	-35*	0	10
Cc1cc2ccccc2n1CCNC(=O)c1ccc(S(=O)(=O)N2CCCCC2)cc1	61*	3	1%	28	0	-1
CCOC(=O)CCCN1C(=O)CCn2nc(-c3cn(C)c4ccccc34)cc21	0	3	nt	-40*	-1	3
CCOC(=O)C1CCCN(C2=NC(=O)/C(=C/c3ccc(OC)cc3)S2)C1 (configuration not stated)	0	2	0%	0	-1	-7
Cc1cccc(CNC(=O)c2ccc(NC(=O)N3CCSc4ncccc43)cc2)c1	-1	-2	0%	11	0	7
CCOC(=O)c1c(-c2ccccc2)oc2ccc(O)c(CN3CCN(C)CC3)c12	16	-3	-4%	5	0	15
COC(=O)C1=CN(Cc2ccc(F)cc2)C=C(C(=O)OC)C1c1cc(OC)c(OC)c(OC)c1	0	-8	-2%	-41*	0	-1
COCc1nn2c(N)c(-c3ccccc3)cnc2c1-c1ccccc1	2	-7	4%	-35*	0	4
COc1ccc(-c2noc(CCCC(=O)NC3CCCCC3)n2)cc1	6	-14	-7%	-37*	0	-1
